Our source for the Potency values is PubChem BioAssay (Tox21).

Inconclusive results are not listed. Where a call stands in place of a potency, no number is given. Some compounds were tested as several samples or in several runs, with calls that do not always agree. Calls of active or inactive are those of the source. Unless noted, calls come from the whole dose curve.

Test system in the first assay: not listed separately
The assay is described as follows: qHTS assay to identify small molecule antagonists of the thyroid receptor (TR) signaling pathway (AID 743065; active = well fitted inhibition curve with a large enough effect in the repeat runs; note: nearly all actives have a fitted effect of over 55% in size). As to conditions: GH3.TRE-Luc, T3-stimulated luciferase inhibition, 23.5 h; series mostly up to 70.3 µM. Put shortly: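 GH3.TRE-Luc rat pituitary cells carrying two TR response elements driving luciferase were plated for 4 h, given compound plus 1 nM T3 (final), and incubated 23.5 h at 37 C. ONE-Glo luminescence measured reporter inhibition; CellTiter-Fluor fluorescence tracked cytotoxicity.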
For orientation: qHTS replaces the single test concentration by a dilution series.
As for `O=S1(=O)CCCO1`, the Potency entry is “inactive”.

As for `CCOC(=O)C(C)Oc1ccc(Oc2cnc3cc(Cl)ccc3n2)cc1` (stereo not drawn), the Potency entry was “inactive”.

In the case of `COC(=O)CC(=O)OC`, the Potency entry was “inactive”.

With `C=C[Si](OCCOC)(OCCOC)OCCOC`, the Potency entry is “inactive”.

For the molecule `CN(C)/N=N/c1nc[nH]c1C(N)=O`, the Potency result was “inactive”.

Turning to `c1ccc2c(c1)[nH]c1ccccc12`, the Potency entry is “inactive”.

Take `CCCCCCC(C)O` (stereo not drawn): the Potency entry was “inactive”.

In the case of `CCC/C=C/C=O`, the Potency entry was “inactive”.

With `CCCCCCCCCCCCO`, the Potency entry is “inactive”.

Consider `CC(C)[N+](C)(CCOC(=O)C1c2ccccc2Oc2ccccc21)C(C)C`, for which the Potency result was “inactive”.

As to `C/C=C/C(=O)N(CC)c1ccccc1C`, the Potency entry is “inactive”.

With `COC(=O)c1ccc(C)cc1`, the Potency result is “inactive”.

With `CCc1cccc2c3c([nH]c12)C(CC)(CC(=O)O)OCC3` (stereo not drawn), the Potency entry was “inactive”.

`CCCCCCCCCCCCCO`: the Potency result is “inactive”.

As for `CC(C)=CCO`, the Potency entry is “inactive”.

As to `CC(=O)Oc1c(C)c(C)c2c(c1C)CC[C@@](C)(CCC[C@H](C)CCC[C@H](C)CCCC(C)C)O2`, the Potency entry is “inactive”.

For the molecule `Cc1ccc(C(C)(C)C)cc1`, the Potency entry was “inactive”.

For `CCO[Si](CCCNC(N)=O)(OCC)OCC`, the Potency result was “inactive”.

Consider `OC[C@H]1O[C@@H]2O[C@H]3[C@H](O)[C@@H](O)[C@@H](O[C@H]4[C@H](O)[C@@H](O)[C@@H](O[C@H]5[C@H](O)[C@@H](O)[C@@H](O[C@H]6[C@H](O)[C@@H](O)[C@@H](O[C@H]7[C@H](O)[C@@H](O)[C@@H](O[C@H]1[C@H](O)[C@H]2O)O[C@@H]7CO)O[C@@H]6CO)O[C@@H]5CO)O[C@@H]4CO)O[C@@H]3CO`, for which the Potency entry was “inactive”.

In the case of `CC1(C)O[C@@H]2C[C@H]3[C@@H]4C[C@H](F)C5=CC(=O)C=C[C@]5(C)[C@@]4(F)[C@@H](O)C[C@]3(C)[C@]2(C(=O)CO)O1`, the Potency result is “inactive”.

Regarding `CCCCCCCC/C=C\CCCCCCCC(=O)O`, the Potency entry is “inactive”.

In the case of `CN(C)C`, the Potency entry is “inactive”.

Regarding `CCC(Cc1c(I)cc(I)c(N)c1I)C(=O)O` (stereo not drawn), the Potency entry was “inactive”.

Turning to `Cc1ccc([N+](=O)[O-])c(C)c1`, the Potency result is “inactive”.

Turning to `O=C1CCc2ccccc2O1`, the Potency result was “inactive”.

Take `[Na+]`: the Potency result was “inactive”.

For the molecule `C1COCCN1`, the Potency result is “inactive”.

As for `Nc1cc(Cl)c(N)c(Cl)c1`, the Potency entry was “inactive”.

Regarding `CC(C)(C)c1cccc(C(C)(C)C)c1O`, the Potency entry is “inactive”.

On to `C=CCNCC=C`, for which the Potency entry was “inactive”.

`FC(F)(F)C(Cl)Br` (stereo not drawn): the Potency entry was “inactive”.

As for `CCCCCC1C(=O)CCC1CC(=O)OC` (stereo not drawn), the Potency result is “inactive”.

Take `NCCOCCO`: the Potency result was “inactive”.

For `CNC[C@H](O)c1ccc(O)c(O)c1`, the Potency result is “inactive”.

As to `NCCS(=O)(=O)O`, the Potency result was “inactive”.

As for `Cc1ccc(S(=O)(=O)O)cc1C`, the Potency result is “inactive”.

For the molecule `CC1(C)C(C=C(Cl)Cl)C1C(=O)OCc1cccc(Oc2ccccc2)c1` (stereo not drawn), the Potency result is “inactive”.

`Cc1ccc(N)c([N+](=O)[O-])c1`: the Potency result was “inactive”.

On to `O=C(O)c1cc(=O)[nH]c(=O)[nH]1`, for which the Potency entry is “inactive”.

The test system of the next assay is thyroid hormone receptor (rat, GH3 cells). The assay is described as follows: qHTS assay to identify small molecule agonists of the thyroid receptor (TR) signaling pathway (AID 743066). Note: potency is the fitted concentration of half-maximal effect. As to conditions: GH3.TRE-Luc cells, TR agonist luciferase, 24 h; series mostly up to 83.9 µM.
Regarding `O=S1(=O)CCCO1`, the Potency result is “inactive”.

Turning to `CCOC(=O)C(C)Oc1ccc(Oc2cnc3cc(Cl)ccc3n2)cc1` (stereo not drawn), the Potency entry is “inactive”.

Turning to `COC(=O)CC(=O)OC`, the Potency result was “inactive”.

With `C=C[Si](OCCOC)(OCCOC)OCCOC`, the Potency result is “inactive”.

For the molecule `CN(C)/N=N/c1nc[nH]c1C(N)=O`, the Potency entry was “inactive”.

As to `c1ccc2c(c1)[nH]c1ccccc12`, the Potency entry is “inactive”.

Turning to `CCCCCCC(C)O` (stereo not drawn), the Potency is 55.6 µM (active) and inactive.

For `CCC/C=C/C=O`, the Potency result is “inactive”.

On to `CCCCCCCCCCCCO`, for which the Potency result was “inactive”.

`CC(C)[N+](C)(CCOC(=O)C1c2ccccc2Oc2ccccc21)C(C)C`: the Potency result is “inactive”.

`C/C=C/C(=O)N(CC)c1ccccc1C`: the Potency result is “inactive”.

Consider `COC(=O)c1ccc(C)cc1`, for which the Potency result was “inactive”.

Turning to `CCc1cccc2c3c([nH]c12)C(CC)(CC(=O)O)OCC3` (stereo not drawn), the Potency result is “inactive”.

For `CCCCCCCCCCCCCO`, the Potency entry was “inactive”.

As for `CC(C)=CCO`, the Potency result was “inactive”.

For `CC(=O)Oc1c(C)c(C)c2c(c1C)CC[C@@](C)(CCC[C@H](C)CCC[C@H](C)CCCC(C)C)O2`, the Potency entry was “inactive”.

Regarding `Cc1ccc(C(C)(C)C)cc1`, the Potency entry was “inactive”.

As to `CCO[Si](CCCNC(N)=O)(OCC)OCC`, the Potency entry was “inactive”.

As for `OC[C@H]1O[C@@H]2O[C@H]3[C@H](O)[C@@H](O)[C@@H](O[C@H]4[C@H](O)[C@@H](O)[C@@H](O[C@H]5[C@H](O)[C@@H](O)[C@@H](O[C@H]6[C@H](O)[C@@H](O)[C@@H](O[C@H]7[C@H](O)[C@@H](O)[C@@H](O[C@H]1[C@H](O)[C@H]2O)O[C@@H]7CO)O[C@@H]6CO)O[C@@H]5CO)O[C@@H]4CO)O[C@@H]3CO`, the Potency entry was “inactive”.

In the case of `CC1(C)O[C@@H]2C[C@H]3[C@@H]4C[C@H](F)C5=CC(=O)C=C[C@]5(C)[C@@]4(F)[C@@H](O)C[C@]3(C)[C@]2(C(=O)CO)O1`, the Potency result is “inactive”.

For `CCCCCCCC/C=C\CCCCCCCC(=O)O`, the Potency entry was “inactive”.

For the molecule `CN(C)C`, the Potency entry was “inactive”.

In the case of `CCC(Cc1c(I)cc(I)c(N)c1I)C(=O)O` (stereo not drawn), the Potency entry is “inactive”.

With `Cc1ccc([N+](=O)[O-])c(C)c1`, the Potency result was “inactive”.

Regarding `O=C1CCc2ccccc2O1`, the Potency result was “inactive”.

Turning to `[Na+]`, the Potency entry is “inactive”.

Take `C1COCCN1`: the Potency entry was “inactive”.

For the molecule `Nc1cc(Cl)c(N)c(Cl)c1`, the Potency result was “inactive”.

As for `CC(C)(C)c1cccc(C(C)(C)C)c1O`, the Potency result was “inactive”.

On to `C=CCNCC=C`, for which the Potency entry was “inactive”.

With `FC(F)(F)C(Cl)Br` (stereo not drawn), the Potency result is “inactive”.

On to `CCCCCC1C(=O)CCC1CC(=O)OC` (stereo not drawn), for which the Potency entry was “inactive”.

As to `NCCOCCO`, the Potency entry is “inactive”.

In the case of `CNC[C@H](O)c1ccc(O)c(O)c1`, the Potency entry was “inactive”.

In the case of `NCCS(=O)(=O)O`, the Potency entry is “inactive”.

`Cc1ccc(S(=O)(=O)O)cc1C`: the Potency result was “inactive”.

Consider `CC1(C)C(C=C(Cl)Cl)C1C(=O)OCc1cccc(Oc2ccccc2)c1` (stereo not drawn), for which the Potency result is “inactive”.

In the case of `Cc1ccc(N)c([N+](=O)[O-])c1`, the Potency result is “inactive”.

Regarding `O=C(O)c1cc(=O)[nH]c(=O)[nH]1`, the Potency entry is “inactive”.
